Experimental data reported in PubChem BioAssay (Tox21).
Records with an inconclusive call do not appear. Where a structure was tested more than once in an assay, its records may differ in their call. The source made the active and inactive calls. Unless noted, calls follow the shape of the full dose curve.

Assays:
[1] = Nuclear factor erythroid 2-related factor 2/antioxidant responsive element (Nrf2/ARE) small molecule agonists: qHTS cell viability counter screen in human keratinocytes (AID 1919968; active = well fitted curve in the direction sought with a large enough effect in the repeat runs; an effect the other way counts as inactive or inconclusive; also: nearly all actives have a fitted effect of over 55% in size; also: potency is read from the fitted curve at half-maximal effect)
Procedure, shortened: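 Stably transfected HaCaT (KeratinoSens), 1,500/well. Test agents in DMSO were applied for 23 h, 37 C/5% CO2. CellTiter-Fluor was incubated 1 h before the fluorescence read.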

[2] = Nuclear factor erythroid 2-related factor 2/antioxidant responsive element (Nrf2/ARE) small molecule agonists: luciferase reporter gene qHTS assay in human keratinocytes (AID 1919969); also: nearly all actives have a fitted effect of over 35% in size
[3] = target: Gonadotropin-releasing hormone receptor (Homo sapiens) (UniProt P30968); assay: Human gonadotropin-releasing hormone receptor (GnRHR) small molecule agonists, calcium flux assay in GnRHR-HEK293 cells (AID 1920063); also: nearly all actives have a fitted effect of over 35% in size
Procedure, shortened: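 Stable human GnRHR HEK293 line. 18 h plating, then calcium dye for 1 h at 37 C. Agonist-mode compound addition from DMSO stocks; fluorescence monitored 3 min.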

[4] = target: KiSS-1 receptor (Homo sapiens) (UniProt Q969F8); assay: Human kisspeptin (KISS1R) small molecule agonists, calcium flux assay in KISS1R-HEK293 cells (AID 1920064; active = well fitted curve in the direction sought with a large enough effect in the repeat runs; an effect the other way counts as inactive or inconclusive)
Procedure, shortened: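 After overnight (18 h) culture at 37 C/5% CO2, human KISS1R-HEK293 cells received calcium dye for 1 h, then test compound; emission at 540 nm (excitation 480 nm) was tracked for 3 min.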

[5] = G protein-coupled receptor (GPCR) small molecule agonists, calcium flux assay: HEK293 wild type cell line counter screen (AID 1920065)
Procedure, shortened: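 Following 18 h incubation at 37 C/5% CO2, plates got calcium dye for 1 h; compounds, ATP or DMSO were then pinned in and fluorescence followed kinetically (480/540 nm).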

[6] = p53 small molecule agonists, cell-based qHTS assay with human liver microsomes (AID 1963577);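 also: p53 response element beta-lactamase reporter cells with liver microsomes plus NADPH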
Procedure, shortened: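 HLM-supplemented p53RE-bla reporter assay: 16 h compound exposure at 37 C, microsomes and NADPH each 0.5 mg/mL final, read by fluorescence intensity.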

[7] = p53 small molecule agonists, cell-based qHTS assay with rat liver microsomes (AID 1963578)
Procedure, shortened: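 Quantitative HTS of the Tox21 10K library: p53RE-bla cells, rat liver microsomes plus NADPH at 0.5 mg/mL final each, 16 h at 37 C, beta-lactamase fluorescence detection.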

[8] = p53 small molecule agonists, cell-based qHTS assay with human liver microsomes: qHTS cell viability counter screen (AID 1963579); also: nearly all actives have a fitted effect of over 45% in size; also: potency is read from the fitted curve at half-maximal effect
Procedure, shortened: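 Viability of p53RE-bla cells is measured as CellTiter-Glo luminescence following a 16 h, 37 C incubation with compound, liver microsomes from human donors and NADPH.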

[9] = p53 small molecule agonists, cell-based qHTS assay with rat liver microsomes: qHTS cell viability counter screen (AID 1963580); also: nearly all actives have a fitted effect of over 45% in size
Procedure, shortened: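 Cytotoxicity counter screen: intracellular ATP measured by CellTiter-Glo luminescence in the same wells as the beta-lactamase reporter read, on HCT-116 p53RE-bla cells exposed 16 h at 37 C to compounds with rat liver microsomes and NADPH, each 0.5 mg/mL final.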

[10] = target: 5-hydroxytryptamine receptor 2A (Homo sapiens) (UniProt P28223); assay: 5-hydroxytryptamine receptor 2A (HTR2A) small molecule antagonists, cell-based qHTS assay (AID 1963586); also: nearly all actives have a fitted effect of over 45% in size
Procedure, shortened: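 CHO cells stably expressing human HTR2A were plated for 18 h at 37 C, then loaded with calcium dye for 1 h. Compounds were preincubated 5 min at room temperature before DOI (4 nM solution) was added. Kinetic fluorescence was read for 3 min.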

[11] = target: 5-hydroxytryptamine receptor 2A (Homo sapiens) (UniProt P28223); assay: 5-hydroxytryptamine receptor 2A (HTR2A) small molecule agonists, cell-based qHTS assay (AID 1963587); also: nearly all actives have a fitted effect of over 30% in size
Procedure, shortened: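 CHO cells stably expressing human HTR2A, plated 18 h, loaded with calcium dye 1 h at 37 C. Agonist mode: compounds added and intracellular calcium fluorescence recorded kinetically for 2 min at 1 sec intervals.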

[12] = target: Muscarinic acetylcholine receptor M1 (Homo sapiens) (UniProt P11229); assay: Cholinergic receptor muscarinic 1 (CHRM1) small molecule antagonists, cell-based qHTS assay (AID 1963588); also: nearly all actives have a fitted effect of over 40% in size
Procedure, shortened: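 Compounds were tested at 15 concentrations in three independent runs. Dye-loaded CHRM1-CHO cells were exposed 5 min at room temperature before stimulation by acetylcholine added at 50nM. Intracellular calcium was read kinetically on FDSS for 3 min.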

[13] = target: Muscarinic acetylcholine receptor M1 (Homo sapiens) (UniProt P11229); assay: Cholinergic receptor muscarinic 1 (CHRM1) small molecule agonists, cell-based qHTS assay (AID 1963589); also: nearly all actives have a fitted effect of over 35% in size
Procedure, shortened: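 Kinetic fluorescence (1 s intervals) of calcium-sensitive dye in human M1 CHO cells after compound addition; cells pre-incubated 18 h at 37 C/5% CO2 and dye-loaded 1 h.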

[14] = cAMP Responsive Elements (CRE) small molecule agonists, cell-based qHTS assay (AID 1963590)
Procedure, shortened: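 Test agents in DMSO were incubated 3 h at 37 C/5% CO2 with CRE-bla HEK 293T cells seeded 18 h earlier; LiveBLAzer B/G FRET substrate was added and read after 2 h at room temperature.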

[15] = cAMP Responsive Elements (CRE) small molecule antagonists, cell-based qHTS assay (AID 1963591; active = well fitted inhibition curve with a large enough effect in the signal ratio in the repeat runs, not every such curve was filed as active; the % refers to the signal ratio)
Procedure, shortened: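 Reporter line CRE-bla HEK 293T in dialyzed-FBS DMEM; cells preincubated 18 h, treated 3 h with compound plus NKH477 (0.25 uM final); LiveBLAzer FRET, 2 h RT.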

[16] = target: Beta-2 adrenergic receptor (Homo sapiens) (UniProt P07550); assay: Adrenergic beta2 receptor (ADRB2) small molecule antagonists, cell-based qHTS assay (AID 1963592); also: series mostly up to about 92 µM; nearly all actives have a fitted effect of over 50% in size
Procedure, shortened: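 Assay format: CHO-ADRB2 cells, 18-20hr seeding at 37C/5% CO2, then compound plus 1nM isoproterenol agonist mix for 0.5hr RT. Homogeneous time-resolved fluorescence cAMP detection after 1hr, expressed as 665/615 nm ratio.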

[17] = target: Beta-2 adrenergic receptor (Homo sapiens) (UniProt P07550); assay: Adrenergic beta2 receptor (ADRB2) small molecule agonists, cell-based qHTS assay (AID 1963593);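 also: CHO cells stably overexpressing human ADRB2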
Procedure, shortened: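 CHO cells stably over-expressing ADRB2 were plated overnight at 37C, then dosed with compounds plus a stimulation mix containing 100uM IBMX and 25uM Ro-20-1724 for 0.5hr at room temperature. cAMP was measured by HTRF competition, 1hr.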

[18] = target: D(2) dopamine receptor (Homo sapiens) (UniProt P14416); assay: Dopamine D2 receptor (DRD2) small molecule agonists, cell-based qHTS assay (AID 1963594); also: nearly all actives have a fitted effect of over 35% in size
Procedure, shortened: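 HEK293 cells stably expressing human DRD2, pre-treated with PDE inhibitor Ro20-1724 (0.1 mM final) and compound 10 min at room temperature, then stimulated with NKH477 (200nM […]) for 30 min. cAMP read by HTRF (665/620 nm).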

[19] = target: D(2) dopamine receptor (Homo sapiens) (UniProt P14416); assay: Dopamine D2 receptor (DRD2) small molecule antagonists, cell-based qHTS assay (AID 1963595; active = well fitted inhibition curve with a large enough effect in the signal ratio in the repeat runs, with a control signal flat; the % refers to the signal ratio)
Procedure, shortened: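 HTRF cAMP read-out at 665 and 620 nm emission (340 nm excitation). Antagonist mode: compounds were tested against 12 nM quinpirole in DRD2-HEK293 cells, with 200 nM NKH477 raising cAMP and 0.1 mM Ro20-1724 blocking its breakdown.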

[20] = p53 small molecule agonists, cell-based qHTS assay: qHTS cell viability counter screen (AID 1963581); also: nearly all actives have a fitted effect of over 45% in size
Procedure, shortened: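 qHTS counter screen: 16 h compound exposure at 37 C of p53RE-bla HCT-116 cells (4,000 per well, seeded 5 h prior), cell viability by ATP luminescence.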

Measured: Potency

Beta-2 adrenergic receptor (Homo sapiens), sequence (P07550 whole entry, looked up): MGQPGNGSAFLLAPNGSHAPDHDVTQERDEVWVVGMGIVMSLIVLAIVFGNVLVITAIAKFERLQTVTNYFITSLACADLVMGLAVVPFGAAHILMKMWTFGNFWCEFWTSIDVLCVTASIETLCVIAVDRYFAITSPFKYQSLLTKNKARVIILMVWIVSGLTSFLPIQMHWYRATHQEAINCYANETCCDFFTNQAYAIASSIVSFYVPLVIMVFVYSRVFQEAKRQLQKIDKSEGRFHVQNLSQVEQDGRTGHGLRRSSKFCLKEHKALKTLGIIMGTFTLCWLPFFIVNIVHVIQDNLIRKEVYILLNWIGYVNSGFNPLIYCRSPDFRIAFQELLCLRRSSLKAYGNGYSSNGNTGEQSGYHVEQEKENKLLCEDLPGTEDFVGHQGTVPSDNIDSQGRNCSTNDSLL
Gonadotropin-releasing hormone receptor (Homo sapiens), sequence (P30968 whole entry, looked up): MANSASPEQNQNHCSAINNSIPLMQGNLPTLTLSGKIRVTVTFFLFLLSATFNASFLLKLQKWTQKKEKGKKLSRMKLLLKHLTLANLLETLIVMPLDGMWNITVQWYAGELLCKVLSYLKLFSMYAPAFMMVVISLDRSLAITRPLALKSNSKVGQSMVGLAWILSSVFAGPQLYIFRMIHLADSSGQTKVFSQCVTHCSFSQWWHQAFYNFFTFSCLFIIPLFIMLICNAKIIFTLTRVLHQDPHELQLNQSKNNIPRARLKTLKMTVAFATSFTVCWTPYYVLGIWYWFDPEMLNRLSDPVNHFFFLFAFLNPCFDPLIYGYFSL
Muscarinic acetylcholine receptor M1 (Homo sapiens), sequence (P11229 whole entry, looked up): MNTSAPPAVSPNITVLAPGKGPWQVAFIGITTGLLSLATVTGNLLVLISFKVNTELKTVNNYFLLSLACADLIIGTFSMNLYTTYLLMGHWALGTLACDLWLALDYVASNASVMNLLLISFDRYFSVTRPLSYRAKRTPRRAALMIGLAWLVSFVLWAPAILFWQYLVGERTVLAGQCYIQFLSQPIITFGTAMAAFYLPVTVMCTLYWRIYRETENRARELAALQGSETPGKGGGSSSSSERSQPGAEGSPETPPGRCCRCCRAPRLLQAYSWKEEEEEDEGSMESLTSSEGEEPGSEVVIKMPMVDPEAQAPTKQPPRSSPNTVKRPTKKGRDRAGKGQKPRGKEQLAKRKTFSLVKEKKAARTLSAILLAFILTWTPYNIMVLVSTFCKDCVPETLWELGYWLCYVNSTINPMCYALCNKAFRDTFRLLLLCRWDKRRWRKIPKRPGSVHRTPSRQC
D(2) dopamine receptor (Homo sapiens), sequence (P14416 whole entry, looked up): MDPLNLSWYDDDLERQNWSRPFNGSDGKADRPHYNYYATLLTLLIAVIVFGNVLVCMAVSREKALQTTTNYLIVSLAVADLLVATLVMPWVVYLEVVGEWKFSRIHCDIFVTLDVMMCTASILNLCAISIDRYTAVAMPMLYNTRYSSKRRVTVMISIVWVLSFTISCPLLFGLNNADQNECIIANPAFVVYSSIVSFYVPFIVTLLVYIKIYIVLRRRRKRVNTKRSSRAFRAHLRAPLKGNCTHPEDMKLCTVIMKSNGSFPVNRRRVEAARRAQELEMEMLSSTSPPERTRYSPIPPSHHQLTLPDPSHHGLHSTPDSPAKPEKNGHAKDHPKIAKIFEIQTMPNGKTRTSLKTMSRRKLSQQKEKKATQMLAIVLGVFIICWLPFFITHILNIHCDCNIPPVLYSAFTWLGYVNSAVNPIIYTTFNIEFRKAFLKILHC
5-hydroxytryptamine receptor 2A (Homo sapiens), sequence (P28223 whole entry, looked up): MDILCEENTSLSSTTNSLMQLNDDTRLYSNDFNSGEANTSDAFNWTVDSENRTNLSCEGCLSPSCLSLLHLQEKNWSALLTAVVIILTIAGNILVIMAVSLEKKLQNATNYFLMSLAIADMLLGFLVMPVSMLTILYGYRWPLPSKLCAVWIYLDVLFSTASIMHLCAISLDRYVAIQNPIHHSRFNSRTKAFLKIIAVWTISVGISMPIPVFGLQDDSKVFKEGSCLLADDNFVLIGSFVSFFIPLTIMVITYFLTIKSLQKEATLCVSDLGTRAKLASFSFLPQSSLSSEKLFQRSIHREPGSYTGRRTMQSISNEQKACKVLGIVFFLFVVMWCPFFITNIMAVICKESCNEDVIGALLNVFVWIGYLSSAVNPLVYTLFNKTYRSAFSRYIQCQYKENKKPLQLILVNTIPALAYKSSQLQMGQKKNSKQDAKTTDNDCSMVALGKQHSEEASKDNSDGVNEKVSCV
KiSS-1 receptor (Homo sapiens), sequence (Q969F8 whole entry, looked up): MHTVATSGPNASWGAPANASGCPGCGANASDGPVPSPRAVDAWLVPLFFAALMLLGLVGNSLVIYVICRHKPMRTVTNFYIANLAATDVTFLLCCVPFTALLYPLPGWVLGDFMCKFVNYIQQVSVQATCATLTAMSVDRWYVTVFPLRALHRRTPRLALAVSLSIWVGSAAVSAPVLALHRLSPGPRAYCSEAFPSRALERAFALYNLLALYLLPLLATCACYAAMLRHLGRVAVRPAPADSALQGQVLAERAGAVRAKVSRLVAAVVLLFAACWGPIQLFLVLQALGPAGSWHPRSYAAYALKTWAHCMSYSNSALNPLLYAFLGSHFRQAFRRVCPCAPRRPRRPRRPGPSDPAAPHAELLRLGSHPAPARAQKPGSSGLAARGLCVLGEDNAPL

NCC1(Cc2noc(=O)[nH]2)CCCCC1
not listed: [20]
inactive: all other assays above

CCCCCC(=O)O[C@]1(C(C)=O)CC[C@H]2[C@@H]3CCC4=CC(=O)CC[C@]4(C)[C@H]3CC[C@@]21C
20.3 µM (active) and inactive: [8]
active: [1] 30.4 µM
not listed: [14] | [15]
inactive: all other assays above

Cc1ccc(C(C)NC(=O)[C@@H](NC(=O)OC(C)C)C(C)C)cc1 (stereo partly drawn)
not listed: [16] | [17] | [19]
inactive: all other assays above

CC(C)(C)C(=O)C(Oc1ccc(Cl)cc1)n1ccnc1 (stereo not drawn)
not listed: [20]
inactive: all other assays above

Cn1c(=O)c2[nH]c(Br)nc2n(C)c1=O
not listed: [20]
inactive: all other assays above

C=C(C)C(=O)OCCNC(C)(C)C
not listed: [20]
inactive: all other assays above

N[C@@H](CCC(=O)Nc1ccc([N+](=O)[O-])cc1)C(=O)O
not listed: [14] | [18] | [19]
inactive: all other assays above
